Source: PubChem BioAssay
ADAM17 inh = ADAM17 inhibitors, primary screen, biochemical, QFRET; hit rate 0.83% among 370,000; inhibition, % at 6.95 µM; recombinant ADAM17, EDANS/DABCYL FRET peptide cleavage; Disintegrin and metalloproteinase domain-containing protein 17 (Homo sapiens), P78536; AID 720648, 2013;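 active = inhibition above the mean of compounds lying between control limits plus 3 SD, set per campaign, cut at about 8.5% in these data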
sPLA2-III inh = human group III sPLA2 inhibitors, primary screen, biochemical, QFRET, BODIPY PC-A2 liposome substrate; Group 3 secretory phospholipase A2 (Homo sapiens), Q9NZ20; QFRET BODIPY PC-A2 liposome hydrolysis, fluorescence; inhibition, % at 12.2 µM; hit rate 0.56% among 370,000;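 active = inhibition above mean plus 3 SD of compounds lying within the high and low control bounds, cut at about 19% in these data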
ADAM10 inh = human ADAM10 inhibitors, primary screen, biochemical, QFRET, HTS | Disintegrin and metalloproteinase domain-containing protein 10 (Homo sapiens), O14672 | recombinant ADAM10, EDANS/DABCYL FRET peptide cleavage, 3 h | inhibition, % at 7 µM | hit rate 0.62% among 370,000 | AID 720582, 2013;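 active = inhibition above a per-campaign cutoff equal to the mean of compounds falling between control-based bounds plus 3 SD, cut at about 20% in these data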
PLCg1 inh = PLC-gamma1 enzyme inhibitors, primary screen, biochemical, fluorescence, purified enzyme; 1-phosphatidylinositol 4,5-bisphosphate phosphodiesterase gamma-1 (Homo sapiens), P19174; fluorogenic substrate; inhibition, % at 12.2 µM; hit rate 0.84% among 370,000; AID 720700, 2013; in the data active = inhibition above about 9.5%
PLC-beta3 inh = human PLC-beta3 inhibitors, primary screen, biochemical, fluorescence | 1-phosphatidylinositol 4,5-bisphosphate phosphodiesterase beta-3 (Homo sapiens), Q01970 | Purified PLC-beta3, fluorogenic substrate | inhibition, % at 12.2 µM | hit rate 0.18% among 370,000 | AID 720704, 2013; in the data active = inhibition above about 11%
proKLK7 act = proKLK7 zymogen activators, primary screen, biochemical, fluorescence intensity; Kallikrein-7 (Homo sapiens), P49862; purified proKLK7, EDANS-DABCYL substrate fluorescence; 100% is mature enzyme control, 0% vehicle; activation, % at 7 µM; hit rate 0.9% among 370,000;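 active = activation above the mean of all tested compounds plus 3 SD, computed per campaign excluding outliers beyond control limits, cut at about 13% in these data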
Target sequence (P49862 whole entry, looked up): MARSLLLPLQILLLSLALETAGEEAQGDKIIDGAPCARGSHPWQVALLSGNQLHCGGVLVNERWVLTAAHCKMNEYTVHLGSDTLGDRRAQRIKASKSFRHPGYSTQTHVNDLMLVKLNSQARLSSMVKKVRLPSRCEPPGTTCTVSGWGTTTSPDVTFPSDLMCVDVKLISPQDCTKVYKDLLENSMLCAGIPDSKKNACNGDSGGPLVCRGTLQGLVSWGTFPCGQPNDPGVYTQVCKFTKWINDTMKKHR
ADAM10 ctr = ADAM10 inhibitors, counter-screen for ADAM17 exosite inhibitor project, biochemical, FRET, human ADAM10; shares compounds with ADAM17 inh; hit rate 47% among 2,900; inhibition, % at 6.95 µM; recombinant ADAM10, EDANS/DABCYL FRET peptide cleavage, 3 h;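 active = mean inhibition over the triplicate runs exceeds the activity threshold set in the earlier primary screen, cut at about 20% in these data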
ADAM17 confirm = ADAM17 inhibitors, hit retest, confirmation, biochemical, QFRET peptide cleavage; recombinant ADAM17, EDANS/DABCYL QFRET peptide cleavage; shares compounds with ADAM17 inh; hit rate 65% among 2,900; inhibition, % at 6.95 µM;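 active = mean inhibition across replicates above the hit cutoff set in the primary screen, cut at about 8.5% in these data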
A number is an active result; n = inactive; x = no result given. Most compounds without a hit are left out; they make up all but 3.4% or so of the library.

SMILES	ADAM17 inh	sPLA2-III inh	ADAM10 inh	PLCg1 inh	PLC-beta3 inh	proKLK7 act	ADAM10 ctr	ADAM17 confirm
COc1ccc(C(c2c(N)[nH]c(=S)[nH]c2=O)c2c(N)[nH]c(=S)[nH]c2=O)cc1	n	n	n	n	n	n	x	x
Cc1ccc(Cn2nnc3c2-c2cc(F)ccc2S(=O)(=O)N(C(C)(C)C)C3)cc1	9.5	n	n	n	n	n	23	11
O=[N+]([O-])c1cc(Cl)c(O)c2ncccc12	10	n	n	n	n	n	n	11
CCCc1cc(=O)oc2c3c(c4c(c12)OC(C)(C)C=C4)OC(C)C(C)C3O (stereo unspecified)	n	n	n	n	n	n	x	x
CCCCN(C)C(=O)CN1C(=O)C2CCCCN2C(=O)c2ccccc21 (stereo unspecified)	n	n	n	n	n	n	x	x
CN1/C(=C/C=C/c2n(C)c3cc([N+](=O)[O-])c([N+](=O)[O-])cc3[n+]2C)C(C)(C)c2ccccc21	9.9	48	n	9.7	13	n	n	n
COc1ccc(NC(=O)c2cc3sccc3n2Cc2ccc(F)cc2)cc1OC	9.8	n	n	n	n	n	n	n
COc1cc(NC(=O)COC(=O)Cc2ccc(-c3ccccc3)cc2)cc(OC)c1	11	n	n	n	n	n	23	12
CCOc1ccccc1NC(=O)COC(=O)Cc1ccc(-c2ccccc2)cc1	n	n	n	n	n	n	x	x
CCCCCCC12C(=Cc3cc4c(cc31)OCCO4)c1cc(OC)c(OC)cc1C(CC(=O)O)N2C(=O)OC (stereo unspecified)	n	n	n	n	n	n	x	x
CCN(CC)Cc1nc2c(c(=O)[nH]1)C(CC)(CC)Cc1ccccc1-2	n	n	n	n	n	n	x	x
Cc1ccc(C)c(S(=O)(=O)N(C)Cc2cccs2)c1	8.8	n	n	n	n	n	23	12
Cc1ccc(C(C(=O)NCc2ccccc2)N(Cc2cccs2)C(=O)c2ccc3c(c2)OCCO3)cc1 (stereo unspecified)	10	n	n	n	n	n	n	11
COc1ccccc1/C=C(\NC(=O)c1ccccc1)C(=O)NCc1ccco1	n	n	n	n	n	n	x	x
COc1cc(/C=N/NC(=O)c2cc(-c3ccccc3OC(C)C)nc3ccccc23)ccc1O	11	n	n	n	n	n	n	15
Cc1cccc[n+]1CC(=O)/C=C1\N(C)c2ccccc2C1(C)C	n	n	n	n	n	n	x	x
COc1cc(/C=N/Nc2ccc([N+](=O)[O-])cc2S(=O)(=O)N2CCOCC2)cc(OC)c1OC	n	n	n	n	n	n	x	x
CCc1ccc(NC(=O)C(C)OC(=O)CC(NC(C)=O)c2ccccc2)cc1 (stereo unspecified)	n	n	n	n	n	n	x	x
CC(=O)N1CCc2cc([N+](=O)[O-])ccc21	n	n	n	n	n	n	x	x
CCC[C@H]1[C@@H](NC(=O)C2CCC2)CC[C@@]23CCCN2C(=O)CCC[C@@H]13	n	n	n	n	n	x	x	x
Nc1ccc(N=Nc2ccccc2)c2cccnc12	9.5	n	n	n	n	n	25.4	14.5
CCOC(=O)N1CCN(C(=O)C[C@H]2C[C@@]3(C(=O)OC)C(=C[C@H](C(C)(C)C)O[C@@H]3C)N(CCC3=CCCCC3)C2=O)CC1	10.5	n	n	n	n	n	n	n
CC(C)C[C@H]1CNC(=S)N1C[C@H]1CCCN1C[C@H](Cc1ccccc1)N1C[C@H](Cc2ccc(O)cc2)N(CCc2ccccc2)C1=S	9.5	n	n	n	n	n	n	9.5
CCOC(=O)c1ccc(NS(=O)(=O)c2cnc[nH]2)cc1	9.3	n	n	n	n	n	n	n
CCOC(=O)C1=CC[C@@H](c2cc3cc(OC)ccc3n2C)N(S(=O)(=O)c2ccc(C)cc2)[C@H]1C(=O)OCC	n	n	n	n	n	n	x	x
SMILES	ADAM17 inh	sPLA2-III inh	ADAM10 inh	PLCg1 inh	PLC-beta3 inh	proKLK7 act	ADAM10 ctr	ADAM17 confirm
CCOc1ccc(C=NNC(=O)c2cccc3ccccc23)cc1OCC	n	n	n	n	n	n	x	x
CC1(Cc2ccc(OC(F)(F)F)cc2)C(=O)Nc2ccc(OC(F)(F)F)cc21 (stereo unspecified)	10.6	n	n	n	n	n	50.8	25.4
O=C(Nc1ccc(F)cc1)c1ccccc1Oc1ccc(C(F)(F)F)cc1[N+](=O)[O-]	11.0	n	n	n	n	n	22.9	12.0
Cc1ccc(S(=O)(=O)n2c(C)nc3ccccc32)cc1	n	n	n	n	n	n	x	x
Oc1cccc2ccc(Nc3ccccn3)nc12	50	n	60	n	n	n	32	47
O=C(Nc1cccnc1)c1ccc(N2CCCC2)c([N+](=O)[O-])c1	n	n	n	n	n	n	x	x
CCn1c(SCC(=O)Nc2ccc(Cl)cc2)nc2nc3c(cc2c1=O)CCCC3	n	n	n	n	n	n	x	x
CS(=O)(=O)CCC(C(=O)Nc1ccc2c(c1)OCO2)N1Cc2ccccc2C1=O (stereo unspecified)	n	n	n	n	n	n	x	x
NC(=O)Cn1cnc2c(nnn2-c2ccc(F)cc2)c1=O	n	n	n	n	n	n	x	x
NNc1nnc2c3cc(F)ccc3n(CCc3ccccc3)c2n1	11.9	n	n	n	n	n	n	n
COC(=O)c1ccc(NC(=O)CCN2C(=O)C3CC=CCC3C2=O)cc1 (stereo unspecified)	n	n	n	n	n	n	x	x
C=CCC[C@@H](Cc1ccc(F)cc1)C(=O)OC[C@H](Cc1c[nH]c2ccccc12)NC(=O)[C@@H](CC=C)CC(=O)N[C@H](CO)Cc1ccccc1	n	n	n	n	n	n	x	x
Fc1ccccc1Cn1nnc2c(-n3ccnc3)ncnc21	8.7	n	n	n	n	n	n	n
Cc1ccc(S(=O)(=O)N(C)c2ccc(OCC(=O)OCc3cccc(Br)c3)cc2)cc1	9.1	n	n	n	n	n	25	16
CC(CCc1ccccc1)NC(=O)C(Cc1ccccc1)NS(=O)(=O)c1cccs1 (stereo unspecified)	9.8	n	n	n	n	n	21.3	9.3
